Active and inactive are the calls of the source.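 Rule for the calls, unless noted: active = compounds killing one labelled cell type while sparing the other, by normalised counts and ratio limits, not self-fluorescent; inactive = the rest.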

Assay [1] in a line: EMT-state selective cytotoxicity in co-culture – imaging, PC-3E GFP, TEM4-18 mCherry, primary screen (AID 1345086).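 For all read-outs here: cells exposed to compound for 72 h before imaging.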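 For red/green cell ratio (normalised): normalised mesenchymal count divided by normalised epithelial count so high means epithelial killing.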 The following applies: PC-3E GFP / TEM4-18 mCherry co-culture, imaging cell counts, at 1 µM; for red/green cell ratio (normalised): actives lie on both sides, counts scaled to control wells, 1 = unselective.
A short description of assay [2]: viability loss with induced miR-34 in A549 – imaging, A549 dox-inducible miR-34, nuclei and caspase counts, primary screen (AID 1347080;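 active = compounds whose cell count with miR-34 switched on is under 0.7 times the count with it off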). The following applies: A549 miR-34 inducible, Hoechst nuclei count, 48 h.
[3] abbreviates: measured here: epithelial PC-3E GFP cell survival.
Where [4] appears, read: measured here: mesenchymal TEM4-18 mCherry cell survival.
Where [5] appears, read: stronger effect = lower value, cell number ratio, induced over uninduced.
The mark [6] stands for this setting: measured here: relative caspase fold change +Dox/-Dox.
Where [7] appears, read: measured here: total cells with miR-34 induction, stronger effect = lower value.
[8] abbreviates: measured here: total cells without miR-34 induction.

Take `CO/N=C(/C(=O)NC1C(=O)N2C(C(=O)O)=C(CSc3nnnn3C)CSC12)c1csc(N)n1` (stereo not given): the red/green cell ratio (normalised) in assay [1] was 0.91 (inactive). For the same compound, the results for the normalised cell number in assay [1] (setting [3]) and in assay [1] (setting [4]) were 1.17 and 1.06, respectively. Also, the figures for the fold change in assay [2] (setting [5]) and in assay [2] (setting [6]) were 0.936 (inactive) and 0.695, respectively. In addition, the results for the cell count in assay [2] (setting [7]) and in assay [2] (setting [8]) were 9050 and 9680, respectively.
As for `CCC(=O)Oc1ccc2c(c1)CCC1C2CC[C@@]2(C)C1CC[C@@H]2OC(=O)CC` (stereo not given in full), the red/green cell ratio (normalised) in assay [1] was 1.36 (inactive). Moreover, the normalised cell number came out at 0.8 in assay [1] (setting [3]) and 1.09 in assay [1] (setting [4]). In addition, the fold change in assay [2] (setting [5]) was 0.968 (inactive); in assay [2] (setting [6]), 0.855. Further, the cell count in assay [2] (setting [7]) is 8160; in assay [2] (setting [8]), 8430.
Regarding `CC1(C)S[C@@H]2[C@H](NC(=O)[C@H](C(=O)O)c3cccs3)C(=O)N2[C@H]1C(=O)O`, in assay [1], the red/green cell ratio (normalised) was 0.96 (inactive). In addition, the normalised cell number in assay [1] (setting [3]) was found to be 1.05; in assay [1] (setting [4]), 1.01. Further, the fold change is 0.949 (inactive) in assay [2] (setting [5]) and 0.673 in assay [2] (setting [6]). Besides, the cell count in assay [2] (setting [7]) came out at 9210; in assay [2] (setting [8]) it was 9700.
As to `O=C1SCN(Cc2ccccc2)CN1Cc1ccccc1`, the red/green cell ratio (normalised) in assay [1] was 0.9 (inactive). In addition, the normalised cell number is 0.96 in assay [1] (setting [3]) and 0.86 in assay [1] (setting [4]). The fold change was 0.983 (inactive) in assay [2] (setting [5]) and 0.637 in assay [2] (setting [6]). Moreover, the cell count in assay [2] (setting [7]) was 8570; in assay [2] (setting [8]), 8710.
As for `NC(N)=NCCCC(N)C(=O)O` (stereo not given), the red/green cell ratio (normalised) in assay [1] is 0.83 (inactive). For the same compound, the results for the normalised cell number in assay [1] (setting [3]) and in assay [1] (setting [4]) were 1.05 and 0.87, respectively. Further, the fold change in assay [2] (setting [5]) is 0.874 (inactive); in assay [2] (setting [6]), 0.933. Moreover, the cell count in assay [2] (setting [7]) is 8700; in assay [2] (setting [8]), 9960.
As to `C#C[C@]1(O)CCC2C3CCc4cc(OC5CCCC5)ccc4C3CC[C@@]21C` (stereo not given in full), in assay [1], the red/green cell ratio (normalised) was 0.98 (inactive). The normalised cell number stood at 1.02 in assay [1] (setting [3]) and 1 in assay [1] (setting [4]). In addition, the fold change in assay [2] (setting [5]) is 0.818 (inactive); in assay [2] (setting [6]), 0.977. In addition, the cell count in assay [2] (setting [7]) stood at 4740; in assay [2] (setting [8]), 5800.
For the compound `COc1nc(N)nc2c1ncn2C1O[C@H](CO)[C@@H](O)[C@@H]1O` (stereo not given in full), the red/green cell ratio (normalised) in assay [1] is 0.99 (inactive). For the same compound, the normalised cell number in assay [1] (setting [3]) turned out to be 0.92; in assay [1] (setting [4]), 0.91. For the same compound, the fold change was 0.89 (inactive) in assay [2] (setting [5]) and 0.801 in assay [2] (setting [6]). Also, the cell count turned out to be 7770 in assay [2] (setting [7]) and 8740 in assay [2] (setting [8]).
With `CCC(CC)O[C@@H]1C=C(C(=O)OC)C[C@H](N)[C@H]1NC(C)=O`, in assay [1], the red/green cell ratio (normalised) was 0.99 (inactive). Further, the normalised cell number in assay [1] (setting [3]) was 1.01; in assay [1] (setting [4]), 1. Moreover, the fold change was 0.882 (inactive) in assay [2] (setting [5]) and 1.08 in assay [2] (setting [6]). In addition, the results for the cell count in assay [2] (setting [7]) and in assay [2] (setting [8]) were 8740 and 9910, respectively.
Consider `OC[C@@H](O)[C@H](O)[C@@H](O)[C@H](O)CO`, for which the red/green cell ratio (normalised) in assay [1] is 1.12 (inactive). For the same compound, the normalised cell number in assay [1] (setting [3]) stood at 0.97; in assay [1] (setting [4]), 1.08. In addition, the fold change in assay [2] (setting [5]) is 0.853 (inactive); in assay [2] (setting [6]), 0.862. Moreover, the figures for the cell count in assay [2] (setting [7]) and in assay [2] (setting [8]) were 7670 and 9000, respectively.
For `NC(=O)C1CCCN1C(=O)C(Cc1cnc[nH]1)NC(=O)C1CCC(=O)N1` (stereo not given), in assay [1], the red/green cell ratio (normalised) was 1.11 (inactive). For the same compound, the normalised cell number in assay [1] (setting [3]) was 0.94; in assay [1] (setting [4]), 1.04. The fold change in assay [2] (setting [5]) was 0.936 (inactive); in assay [2] (setting [6]), 0.922. Further, the figures for the cell count in assay [2] (setting [7]) and in assay [2] (setting [8]) were 8800 and 9400, respectively.
With `COc1cc(O)cc(C(=O)c2ccccc2)c1S(=O)(=O)O`, the red/green cell ratio (normalised) in assay [1] was 1 (inactive). For the same compound, the results for the normalised cell number in assay [1] (setting [3]) and in assay [1] (setting [4]) were 1.17 and 1.18, respectively. The fold change in assay [2] (setting [5]) is 0.973 (inactive); in assay [2] (setting [6]), 0.886. Besides, the cell count in assay [2] (setting [7]) worked out at 9730; in assay [2] (setting [8]) it was 10000.
With `O=c1[nH]c(=O)n([C@H]2C[C@H](O)C(CO)O2)cc1I` (stereo not given in full), the red/green cell ratio (normalised) in assay [1] was 0.98 (inactive). Further, the results for the normalised cell number in assay [1] (setting [3]) and in assay [1] (setting [4]) were 1.09 and 1.07, respectively. The fold change in assay [2] (setting [5]) is 1.01 (inactive); in assay [2] (setting [6]), 0.724. The figures for the cell count in assay [2] (setting [7]) and in assay [2] (setting [8]) were 7950 and 7880, respectively.
In the case of `C=C(C)C1CC=C(C)CC1` (stereo not given), in assay [1], the red/green cell ratio (normalised) is 0.93 (inactive). The normalised cell number came out at 1.03 in assay [1] (setting [3]) and 0.96 in assay [1] (setting [4]). In addition, the fold change in assay [2] (setting [5]) is 0.884 (inactive); in assay [2] (setting [6]) it was 1.07. The figures for the cell count in assay [2] (setting [7]) and in assay [2] (setting [8]) were 8150 and 9220, respectively.
`C=C1CC2C3C=C(C)C4=CC(=O)CC[C@]4(C)C3CC[C@]2(C)[C@@]1(OC(C)=O)C(C)=O` (stereo not given in full): in assay [1], the red/green cell ratio (normalised) was 1.26 (inactive). The normalised cell number in assay [1] (setting [3]) is 0.99; in assay [1] (setting [4]), 1.24. The fold change in assay [2] (setting [5]) was 0.949 (inactive); in assay [2] (setting [6]) it was 1.45. For the same compound, the results for the cell count in assay [2] (setting [7]) and in assay [2] (setting [8]) were 4400 and 4640, respectively.
For `CC(=O)c1ccc2c(c1)Sc1ccccc1N2CCCN1CCN(CCO)CC1`, in assay [1], the red/green cell ratio (normalised) is 1.02 (inactive). Moreover, the normalised cell number in assay [1] (setting [3]) is 1.21; in assay [1] (setting [4]), 1.23. The fold change is 0.952 (inactive) in assay [2] (setting [5]) and 0.758 in assay [2] (setting [6]). For the same compound, the values for the cell count in assay [2] (setting [7]) and in assay [2] (setting [8]) were 8860 and 9300, respectively.
For `CC(=O)OC1CC2CCC1(C)C2(C)C` (stereo not given), the red/green cell ratio (normalised) in assay [1] was 1.03 (inactive). Moreover, the normalised cell number in assay [1] (setting [3]) was 0.91; in assay [1] (setting [4]), 0.94. Moreover, the fold change in assay [2] (setting [5]) was 0.913 (inactive); in assay [2] (setting [6]) it was 0.766. In addition, the cell count in assay [2] (setting [7]) was 8690; in assay [2] (setting [8]), 9520.
Regarding `CC1(C)C2CCC1(CS(=O)(=O)O)C(=O)/C2=C\c1ccc(/C=C2\C(=O)C3(CS(=O)(=O)O)CCC2C3(C)C)cc1`, the red/green cell ratio (normalised) in assay [1] was 0.78 (inactive). Further, the normalised cell number in assay [1] (setting [3]) turned out to be 1.44; in assay [1] (setting [4]), 1.12. Moreover, the fold change was 0.905 (inactive) in assay [2] (setting [5]) and 1.03 in assay [2] (setting [6]). Besides, the cell count amounted to 8090 in assay [2] (setting [7]) and 8940 in assay [2] (setting [8]).
Turning to `CCC(=O)OCC(=O)[C@@]1(OC(=O)CC)[C@H](C)CC2C3C([C@@H](O)C[C@@]21C)[C@@]1(C)C=CC(=O)C=C1C[C@H]3Cl` (stereo not given in full), in assay [1], the red/green cell ratio (normalised) is 1.28 (inactive). Further, the values for the normalised cell number in assay [1] (setting [3]) and in assay [1] (setting [4]) were 0.98 and 1.25, respectively. Further, the fold change in assay [2] (setting [5]) was 0.884 (inactive); in assay [2] (setting [6]) it was 0.881. For the same compound, the cell count in assay [2] (setting [7]) came to 5210; in assay [2] (setting [8]) it was 5890.
As for `CC1/C=C/C=C/C=C/C=C/C=C/C=C/C=C/C(O[C@@H]2O[C@H](C)[C@H](O)[C@@H](O)[C@@H]2N)CC(O)C(C(=O)O)C(O)CC(=O)CC(O)CC(O)CC(O)CC(=O)CCCC(=O)CC(=O)OC1C(C)CC(C)C(O)CC(=O)c1ccc(N)cc1` (stereo not given in full), the red/green cell ratio (normalised) in assay [1] is 0.94 (inactive). The normalised cell number was determined as 1.09 in assay [1] (setting [3]) and 1.03 in assay [1] (setting [4]). Moreover, the results for the fold change in assay [2] (setting [5]) and in assay [2] (setting [6]) were 0.786 (inactive) and 1.31, respectively. For the same compound, the cell count in assay [2] (setting [7]) amounted to 5340; in assay [2] (setting [8]), 6790.
Turning to `C[C@]1(Cn2ccnn2)C(C(=O)O)N2C(=O)CC2S1(=O)=O` (stereo not given in full), the red/green cell ratio (normalised) in assay [1] was 0.89 (inactive). Moreover, the normalised cell number amounted to 1.34 in assay [1] (setting [3]) and 1.19 in assay [1] (setting [4]). Further, the fold change in assay [2] (setting [5]) was 0.905 (inactive); in assay [2] (setting [6]), 0.742. Moreover, the cell count in assay [2] (setting [7]) turned out to be 8100; in assay [2] (setting [8]), 8960.

The values above are taken from PubChem BioAssay.
